PubChem BioAssay AID1963576 (National Center for Advancing Translational Sciences (NCATS), 2024)
Among all 46,000 compounds or so, about 60 (0.1%) were called active. Not shown: some 3% with an inconclusive outcome. What follows is part of a selection rich in actives, with near analogues and random picks from the rest. Values without a mark were called inactive. The call rests on the fitted dose curve; in most records, active means well fitted inhibition curve with a large enough effect; inconclusive means small, poorly fitted or top-dose-only effect; inactive means no such curve, though single readings can be large or run the other way.

assay: Primary qHTS assay for Inhibitors of ovarian cancer metastasis using an organotypic tumor microenvironment (TME) model.; further: nearly all actives have a fitted effect of over 65% in size;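 on Potency: count of GFP cancer cells still attached after washing and fixation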; settings: SKOV3ip1-GFP adhesion/invasion on 3D omental model, fluorescence; series mostly up to 45.8 µM; activity change, negative = inhibition: at the top concentration
Description: PI: Ernst Lengyel MD., Ph.D. Department of Obstetrics and Gynecology, Section of Gynecologic Oncology University of Chicago Medicine, Chicago, Illinois. The tumor microenvironment (TME) is a key determinant of metastatic efficiency. We performed a quantitative high-throughput screen (qHTS) of diverse medicinal chemistry tractable scaffolds (44,420 compounds) and pharmacologically active small molecules (386 compounds) using a layered organotypic, robust assay representing the ovarian cancer metastatic TME. This 3D model contains primary human mesothelial cells, fibroblasts, and extracellular matrix, to which fluorescently labeled ovarian cancer cells are added. Initially, 100 compounds inhibiting ovarian cancer adhesion/invasion to the 3D model in a dose-dependent manner were identified. Of those, eight compounds were confirmed active in five high-grade serous ovarian cancer cell lines and were further validated in secondary in vitro and in vivo biological assays. […] Specifically, NCGC00117362 and PP-121 inhibited ovarian cancer adhesion, invasion, and proliferation, whereas milciclib inhibited ovarian cancer invasion and proliferation. […] To evaluate the clinical potential of NCGC00117362, structure - activity relationship studies were performed. […] The three compounds identified have promise as therapeutics for prevention and treatment of ovarian cancer metastasis.
PROTOCOL TABLE (as described by Inglese J, Shamu CE and Guy RK. 2007) SEQUENCE No. (e.g., 1, 2, 3, etc.); […] (e.g., Cells, Incubation, Reagent, etc.); VALUE; DESCRIPTION. 1; Cells; 4 uL; primary human omental fibroblast, black, clear bottom, low base, 1536-well Aurora assay plate. 2; Incubation; 48 hr; 37C. 3; Cells; 3 uL; 1,200 SKOV3ip1-GFP cells. 4; Compounds; 23nL; acoustic dispenser. 5; Incubation; 2 hr; room temperature. 6; Incubation; 16 hr; 37C. 7; Wash; 5 uL; 1x PBS. 8; Fixing; 5 uL; 4% paraformaldehyde (PFA). 9; Incubation; 15 min; room temperature 10; Wash, 5 uL; 1x PBS. 11; Detection; Fluorescence, excitation filter 488 nm, emission filter 509 nm. NOTES (numbers refer to Sequence numbers above) 1. For the 1,536-well format, 40 primary human omental fibroblasts and 400 mesothelial cells were seeded with 0.02 µg fibronectin and 0.02 µg collagen type I in 4 µL of growth media (2.3 mm2; Supplementary Fig. S1A). 2. Assay plates were incubated for 48 hours at 37 C. 3. After incubation, 1,200 SKOV3ip1-GFP were seeded in 3 µL of serum-free media (growth media minus FBS) on top of primary human omental cells. 4. Compounds or controls were added to each well immediately after the addition of the cancer cells. Compounds were screened in four doses (0.36-46 µmol/L), and the plates contained the positive control (Tomatine) in eight doses (0.035-75 µmol/L) and DMSO (equal volume controls) 5 - 6. The plates were incubated at room temperature for 2 hours and then at 37 degrees C for 16 hours. 7 - 10. Following incubation, the media were aspirated and each well washed with PBS (5 µL) and then fixed with 4% paraformaldehyde (PFA; 5 µL). After 15 minutes, the PFA solution was aspirated, PBS (5 µL) was added. 11. The number of GFP-labeled cells analyzed using a fluorescent cytometer TTP LabTech Acumen eX3 using 488 nm excitation filter and 509 nm emission filter. Data was normalized to the DMSO treated for negative and Tomatine treated wells for positive control. REFERENCES: Inglese J, Shamu CE and Guy RK, Reporting data from high throughput screening of small molecule libraries, Nature Chemical Biology, 2007, 3(8): 438-441. doi.org/10.1038/nchembio0807-438. Yasgar A, Shinn P, Jadhav A, Auld DS, Michael S, Zheng W, Austin CP, Inglese J and Simeonov A, Compound Management for Quantitative High-Throughput Screening. J. Assoc. Lab. Auto., 2008, 13: 79-89. doi: 10.1016/j.jala.2007.12.004.
Potency means the concentration at half of the fitted maximal effect.

Structure (SMILES)	outcome	activity change, negative = inhibition	Potency
COc1ccc(Cn2cc(C(=O)c3ccc(C)cc3)c(=O)c3cc(OC)c(OC)cc32)cc1		-5.32%	
CCOc1ccc(NC(=O)CCc2c(C)nn(-c3ccc(N4CCCC4)nn3)c2C)cc1	inactive		
CCc1nccn1S(=O)(=O)c1cc(Br)ccc1Br		9.09%	
Cc1nc2c(-c3ccccc3)c(C)nn2c(C)c1CCC(=O)NCCc1ccccc1		5.93%	
CCc1ccccc1N1CC(c2nc3ccccc3n2CCCCOc2ccccc2)CC1=O (stereo not given)		1.09%	
COc1ccc(-c2nc(CN3CCC(C(=O)NCCN(CC(C)C)CC(C)C)CC3)c(C)o2)cc1OC		3.13%	
Cc1cccc(NC(=O)c2nnn(CC(=O)Nc3ccc(C(C)C)cc3)c2N)c1C	inactive		
COc1ccc(C2(C#N)CCC(C(=O)O)CC2)cc1OC1CCCC1 (stereo not given)		9.33%	
Cc1cccc(N(C)C(=O)c2cc(S(=O)(=O)N3CCCCC3)c[nH]2)c1		5.29%	
O=C(c1ccc(C(F)(F)F)cc1)N1CCC(c2nc(-c3ccc(S(=O)(=O)N4CCCC4)cc3)no2)CC1		8.1%	
Cc1cccc(CCNC(=O)c2ccc3c(c2)nc2n3CCC(C)C2)c1 (stereo not given)		-15%	
O=C(CC1Oc2ccc(Cl)cc2NC1=O)NCc1ccccc1 (stereo not given)		-7.3%	
CCc1ccc(NC(=O)CSc2nc3c([nH]c4ccccc43)c(=O)n2-c2cccc(OC)c2)cc1		-0.478%	
CCCCN(C)S(=O)(=O)c1ccc(C(=O)Nc2sc3c(c2C(N)=O)CC(C)(C)NC3(C)C)cc1		-2.75%	
Cc1c(Cl)cccc1NC(=O)C1CCCN(c2ncnc3onc(C)c23)C1 (stereo not given)		-1.22%	
O=[N+]([O-])c1cc(-c2nc(-c3ccccc3)no2)ccc1NCc1ccco1		6.86%	
CC(C)c1ccc(Cn2c(COc3ccccc3)nc3ccccc32)cc1		-0.836%	
O=C(CCCn1c(=O)c2cccn2c2cccnc21)NCc1ccc(F)cc1	inactive		
Cc1ccc2nc(COc3ccc(NC(=O)COc4ccccc4F)cc3)cc(=O)n2c1	inactive		
Cc1c(NC(=O)c2cc(=O)c3ccccc3o2)c(=O)n(-c2ccccc2)n1C		0.58%	
Cc1cccc(N2CCN(S(=O)(=O)c3ccc4[nH]c5c(c4c3)CCCCC5)CC2)c1C		-7.22%	
COCCCNC(=O)CN1C(=O)CSc2ccc(S(=O)(=O)N3CCOCC3)cc21		-1.82%	

Structure (SMILES)	outcome	activity change, negative = inhibition	Potency
Cc1ccc(C(=O)Nc2ccccc2F)cc1S(=O)(=O)N1CCOCC1		-6.33%	
CC(=O)OC[C@@H]1O[C@@H](n2ccc(=O)[nH]c2=O)[C@H](OC(C)=O)[C@H]1OC(C)=O	inactive		
Cc1cccc(NC(=O)c2cc3c(C)nn(-c4ccccc4)c3s2)c1		-4.51%	
CCc1ccccc1NC(=O)CCOc1ccccc1		-12.1%	
Cc1ccc(NC(=O)c2nc(S(=O)(=O)Cc3cccc(C)c3)ncc2Cl)cc1			3160 nM (active)
Cc1cccc(S(=O)(=O)c2cn(Cc3ccccc3)c3cc(N4CCOCC4)c(F)cc3c2=O)c1		2.35%	
Cc1cccc(NC(=O)CN(c2ccc(C(C)C)cc2)S(=O)(=O)c2c(C)nn(C)c2C)c1C		-7.12%	
CCOc1ccccc1NC(=O)Cn1c(=O)n(-c2cccc(C)c2)c(=O)c2c1c1cc(OC)ccc1n2C		6.79%	
CN(C(=O)CSc1nnc(NC(=O)Nc2ccccc2)s1)c1ccccc1	inactive		
COC(=O)c1cc(NC(=O)c2sc3ccccc3c2Cl)cc(C(=O)OC)c1		0.94%	
CCOC(=O)c1cc2c(=O)n3ccccc3nc2n(Cc2ccco2)c1=NC(=O)c1ccc(F)cc1	inactive		
CC(C)(C)c1[nH]cnc1C=c1[nH]c(=O)c(=Cc2ccccc2)[nH]c1=O		0.182% [at 92.2 µM]	
CCN1C(=O)c2ccccc2S(=O)c2ccc(C(=O)NCc3ccc(F)cc3)cc21 (stereo not given)		4.34%	
O=S(=O)(NCCS(=O)(=O)N1CCN(c2ccccc2)CC1)c1ccc(Cl)cc1	inactive		
CC(C)(C)OC(=O)N1CCC(c2c(C(=O)N3CCN(c4cccc(Cl)c4)CC3)cnn2-c2cccc(Cl)c2)CC1		14.1%	
CO[C@H]1O[C@@H]2O[C@@]3(C)CC[C@@H]4[C@@H](C)CC[C@@H]([C@H]1C)[C@@]24OO3		-30.6%	
CCN(CC)CCNC(=O)c1c(C)[nH]c(C=C2C(=O)Nc3ccc(F)cc32)c1C		-23.8% [at 92.2 µM]	
Cc1n[nH]c(C)c1S(=O)(=O)N1CCCC(C(=O)Nc2ccc(Br)cc2)C1 (stereo not given)		6.06%	
CON=C(C(=O)N[C@@H]1C(=O)N2C(C(=O)OCOC(=O)C(C)(C)C)=C(C=Cc3scnc3C)CS[C@H]12)c1csc(N)n1		25.4%	
CCOc1ccccc1N(C)C(=O)c1cc2c(s1)-c1ccccc1OC2	inactive		
CC(NC(=O)c1cc2c(=O)n3ccccc3nc2n(C(C)C)c1=N)c1ccccc1 (stereo not given)		-15.9%	
Cc1cccc(OCCCC(=O)Nc2sc3c(c2C(N)=O)CCC(C)C3)c1 (stereo not given)		0.314%	

Structure (SMILES)	outcome	activity change, negative = inhibition	Potency
CCOC(=O)C1CCC(CN(Cc2ccc(OC)cc2)S(=O)(=O)c2ccc(F)c(C(=O)Nc3cc(C)ccc3C)c2)CC1 (stereo not given)	inactive		
CCc1ccccc1NC(=O)c1cnn(-c2ccc(F)cc2)c1C1CCNCC1		1.55%	
Cc1ccc(C)c(N2CCN(C(=O)CCc3c(C)nc4c(c3C)c(=O)n(C)c(=O)n4C)CC2)c1		-15.3%	
COc1cccc(Nc2nc3ccccc3c3nncn23)c1		-7.17%	
CCN1CCN(c2ncnc3c2cnn3-c2ccc(C)c(C)c2)CC1		-2.4%	
CCCCOc1ccc(NC(=O)c2cc3c(n(-c4ccc(Cl)cc4)c2=O)CCCC3=O)cc1		0.925%	
CN1CCN(C2(CNC(=O)COc3ccc(C(C)(C)C)cc3)CCCCC2)CC1	inactive		
CC(C)(C)C1CCc2c(sc(NC(=O)c3ccccc3F)c2C(=O)N2CCCCC2)C1 (stereo not given)		6.61%	
CSc1ncc(Cl)c(C(=O)Nc2ccc(S(=O)(=O)N3CCCC(C)C3)cc2)n1 (stereo not given)	inactive		
CCCS(=O)(=O)c1ncc(Cl)c(C(=O)Nc2scc(-c3ccccc3)c2C(=O)OCC)n1		3.76%	
COc1ccc2c(C)c(CCC(=O)NCc3ccc(OC)c(OC)c3)c(=O)oc2c1		-0.405%	
Cc1cc(C)c2oc(C(=O)Nc3c(C(=O)Nc4ccccc4)oc4ccccc34)cc(=O)c2c1		-0.148%	
Cc1ccc(S(=O)(=O)N2CCC(C(=O)Nc3cc(C)ccc3C)CC2)cc1	inactive		
COC(=O)c1ccc(OC)c(Cn2c(=O)n(Cc3ccccc3)c(=O)c3c2c2cc(OC)ccc2n3C)c1		0.627%	
COc1cccc(C(=O)NC2=NC(c3ccc(N(C)C)cc3)CC(=O)N2)c1 (stereo not given)		3.44%	
O=C(CC1C(=O)N(c2ccccc2)C(=O)N1CCc1cccs1)Nc1ccc(F)cc1 (stereo not given)		0.418%	
CSc1ccc(NC(=O)Cn2nnnc2-c2ccccc2F)cc1		-8.04%	
CNc1ccc(-c2nc(-c3ccco3)no2)cc1[N+](=O)[O-]		-0.24%	
Cc1ccc(-c2cc(N)n(Cc3cccc(Cl)c3)n2)cc1	inactive		
COc1ccc(NC(C)=O)cc1NC(=O)CN1CCN(c2ccc(F)cc2)CC1		3.17%	
Cc1ccc(NC(=O)Cn2cnc3nc4c(cc3c2=O)CCCC4)cc1Cl		-18.1%	
CCOC(=O)C1CCN(c2ncnc3c2c(-c2ccccc2)cn3-c2cccc(C)c2)CC1	inactive		

Structure (SMILES)	outcome	activity change, negative = inhibition	Potency
O=C(CSc1cn(CC(=O)N2CCOCC2)c2ccccc12)Nc1ccccc1		0.574%	
O=c1c(NCc2cccs2)nccn1-c1ccccc1		3.18%	
CSc1ccc(CCNC(=O)c2cnn(-c3ccccc3)c2-n2cccc2)cc1	inactive		
CCCOc1ccc(NC(=O)CC2C(=O)N(c3ccccc3)C(=O)N2Cc2ccco2)cc1 (stereo not given)		2.15%	
CCCCS(=O)(=O)c1oc(-c2cccs2)nc1S(=O)(=O)c1ccccc1			2510 nM (active)
Cc1ccc(CSc2oc(-c3cccs3)nc2S(=O)(=O)c2ccc(C)cc2)cc1		2.23%	
CC1CCCCN1CC(=O)N1CCCc2c1c(=O)oc1ccc(OCc3ccccc3)cc21 (stereo not given)	inactive		
Cc1ccc(C)c(Nc2nnc(-c3ccc(C)c(S(=O)(=O)N4CCCCC4)c3)c3ccccc23)c1		-1.28%	
COc1cccc(C(=O)NC(=O)Nc2ccc(-c3cc(C(F)(F)F)nn3-c3ccccc3)cc2)c1		-6.28%	
Cc1cccc(N2CCN(C(=O)c3cc4c(=O)oc5ccccc5c4s3)CC2C)c1 (stereo not given)	inactive		
Cn1c(C(=O)Nc2cccc(C(F)(F)F)c2)cc2c(=O)n3ccccc3nc21		3.13%	
Cc1ccc(-n2c(SCC(=O)Nc3cccc(F)c3)nc3c(oc4ccccc43)c2=O)cc1C	inactive		
Cc1cc2nc(NC(=O)c3ccc(S(=O)(=O)N4CCOCC4)cc3)sc2cc1C		-13.4%	
CCOC(=O)c1c(NC(=O)c2cc(CC)on2)sc(C(C)=O)c1C		8.82%	
COc1ccccc1-c1cc2nc(C)c(CCC(=O)NC3CCCCC3)c(C)n2n1		-9.62%	
Cc1ccc2nc(NC(=O)c3nc(SCc4ccccc4F)ncc3Cl)sc2c1	inactive		
Cc1ccc(-c2nn3c(=O)cc(CN4CCN(C(=O)Nc5cccc(C(F)(F)F)c5)CC4)nc3s2)cc1		5.26%	
CCOC(=O)C1CCCN(S(=O)(=O)c2cc(-c3cc(C)no3)ccc2OC)C1 (stereo not given)		-0.925%	
O=C(Nc1ccc(OC(F)(F)F)cc1)c1cc2c(=O)n3ccccc3nc2s1		6.53%	
